# Screening data as filed in PubChem.
# aSyn UTR inh = MLPCN primary screen, SNCA 5' untranslated region; alpha-synuclein 5'UTR reporter, inhibitor activity; inhibition, % (tested at 7.5 µM); 0.82% of 300,000 active; AID 1813; in the data active means inhibition above about 60%;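 further: H4 neuroglioblastoma cells stably carrying SNCA 5'UTR luciferase fusion; 0% = DMSO wells and 100% = positive control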
# EBV LMP1 NFkB = reduces LMP1-driven NF-kappaB luciferase signal; AID 504558; inhibition, % at 12.5 µM; 0.69% of 350,000 active; LMP1-induced NF-kappaB luciferase reporter cells, luminescence; in the data active means inhibition above about 41%;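 further: 0% = neutral control wells and 100% = reference inhibitor control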
# Shn3 inh set2 = inhibitors of Schnurri-3 3'UTR reporter in osteoblasts. inhibition, % at 12.5 µM. Clone20 osteoblast Shn3 3'UTR firefly luciferase, 24 h. 0.52% of 360,000 active. AID 588674;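 active means mean inhibition of at least 75% with every replicate also reaching 75%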;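 further: 0% = median of neutral control wells and 100% = pilot-screen positive control compound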
# MITF TRPM1 inh = reduces MITF-dependent TRPM1 promoter luciferase signal. SK-MEL-5 TRPM1 promoter luciferase, 24 h. inhibition, % at 12.5 µM. 0.83% of 330,000 active;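 active means mean inhibition across replicates of 60% or more, whatever share of single replicates reaches that level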
# PAX8 reporter = inhibitors of PAX8 transcriptional activity in RMG-I cells; inhibition, % at 12.6 µM; RMG-I TPO-luciferase reporter, SteadyGlo, 24 h; 1.2% of 360,000 active;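 active means mean replicate inhibition at least 60% with every replicate also reaching 60%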;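 further: luciferase light reporting Pax8 driven TPO promoter activity; plate controls were median of neutral control wells for no effect and mitoxantrone controls for full effect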
# The depositor's hits bear a star; ? = inconclusive; · = no result given. Compounds with a hit are over-represented: about 2.1% of the library has one in this group of screens.
SMILES,aSyn UTR inh,EBV LMP1 NFkB,Shn3 inh set2,MITF TRPM1 inh,PAX8 reporter
c1ccc(COc2cccc(-c3cc4nc(NCc5cccs5)ccn4n3)c2)cc1,·,·,-3,·,-40
COc1cc(/C=N/NC(=O)CC2(C)OCCO2)cc(Br)c1O,13,6,9,4,6
COc1ccc(OCC(O)CN2CCN(CC(O)COc3ccc(OC)cc3)CC2)cc1 (configuration not stated),6,5,4,-4,-4
CCOC(=O)N1CCN(C(=O)C(C)N(c2ccc(Oc3ccccc3)cc2)S(C)(=O)=O)CC1 (configuration not stated),5,9,36,22,·
Cc1cccc(N=C2NN=C(c3c(C)[nH]c4ccccc34)CS2)c1,-90,-52,44,13,74*
C[C@H]1CCCCO[C@H](CN(C)C(=O)Nc2ccc(C(F)(F)F)cc2)[C@@H](C)CN([C@@H](C)CO)C(=O)c2cc(NC(=O)CCC(F)(F)F)ccc2O1,·,·,·,·,87*
OCCN(CCO)c1ccc(C(c2ccccc2Cl)c2ccc(N(CCO)CCO)cc2Cl)c(Cl)c1,-5,-10,23,-13,·
COC(=O)c1ccc(NC(=O)CN2C(=O)c3ccccc3S2(=O)=O)cc1,33,-9,0,3,4
O=C(Nc1ccc2c(c1)OCCO2)c1cc(F)c(F)cc1Cl,-195,-14,-59,-81,-150
COc1ccc(CN(C)C[C@H]2OCCCC[C@H](C)Oc3ccc(NC(=O)Nc4ccc(C(F)(F)F)cc4)cc3C(=O)N([C@@H](C)CO)C[C@@H]2C)cc1,·,·,·,·,106*
COc1ccc(CNC(=O)c2sc(=S)n(-c3ccccc3)c2N)cc1,7,2,17,-1,-21
O=C(Nc1ccc(Cl)cc1)c1ccc2snnc2c1,-149,80*,-26,-51,-27
C[C@@H]1ON(C)[C@H]2C[C@H]3c4[nH]c5c(-c6ccc(Cl)cc6)cccc5c4CCN3C(=O)[C@@H]12,·,·,·,·,12
COCCCNC(=O)c1c[nH]c2ccc(S(=O)(=O)N3CCc4ccccc43)cc2c1=O,-15,-2,0,24,36
C[C@@H]1CCCCO[C@@H](CN(C)CC2CCCCC2)[C@H](C)CN([C@H](C)CO)C(=O)c2cc(NS(=O)(=O)c3ccc(Cl)cc3)ccc2O1,·,·,·,·,92*
C[C@H]1CCCCO[C@@H](CN(C)Cc2ccc(C(F)(F)F)cc2)[C@@H](C)CN([C@@H](C)CO)C(=O)c2cc(NS(=O)(=O)c3ccc(Cl)cc3)ccc2O1,·,·,·,·,102*
COc1ccccc1CNC(=O)c1ccc2nc3[nH]c4ccccc4c3nc2c1,-13,-37,-14,-1,162*
C[C@H](CO)N1C[C@H](C)[C@@H](CN(C)S(=O)(=O)c2ccc(F)cc2)Oc2ccc(NC(=O)Nc3ccc(C(F)(F)F)cc3)cc2CC1=O,·,·,·,·,-31
CCCCn1c(=N)n(CC(=O)c2ccc([N+](=O)[O-])cc2)c2ccccc21,10,·,·,·,-2
COC(=O)c1ccc(-c2noc(CN(C)CCC3CCCCO3)n2)cc1 (configuration not stated),-5,-11,11,4,6
CCOC(=O)c1c[nH]c2ccc3ccccc3c2c1=O,-29,2,8,2,1
Cc1ccc(C2c3c(n[nH]c3C)C(=O)N2c2ccccc2)cc1 (configuration not stated),·,·,·,·,-10
O=C1c2ccccc2-c2onc3ccc(NCc4ccco4)c1c23,35,8,7,23,·
COc1ccc2c3c(n(C)c2c1)[C@H](CO)N(C(=O)Nc1ccc(F)cc1)CC31CCN(C(=O)c2ccc3c(c2)OCO3)CC1,·,·,·,·,77*
CCCCCCCCCCCCCCCC[n+]1cccc2ccccc21,·,30,92*,103*,109*
SMILES,aSyn UTR inh,EBV LMP1 NFkB,Shn3 inh set2,MITF TRPM1 inh,PAX8 reporter
CCC(=O)NC(c1ccc(C)cc1)c1ccc2cccnc2c1O (configuration not stated),81*,?,90*,?,92*
C=CCn1c(O)c(N=NC(=S)Nc2ccccc2F)c2ccccc21,67*,60*,75,6,39
C[C@H]1CN([C@@H](C)CO)C(=O)c2cccc(NC(=O)CCCCCC(=O)Nc3ccccc3N)c2O[C@H]1CN(C)Cc1ccc(Oc2ccccc2)cc1,·,·,·,·,23
COCC(C)NC(=O)CCS(=O)(=O)c1nc(-c2ccc(OC)cc2)cc(C(F)(F)F)n1 (configuration not stated),-60,-23,-9,7,·
C[C@@H]1CN([C@H](C)CO)C(=O)c2cc(C#Cc3ccccc3F)cnc2O[C@@H]1CN(C)C(=O)Cc1ccncc1,·,·,·,·,17
COc1ccc(C2SCCN2C(=O)c2ccc([N+](=O)[O-])cc2)cc1 (configuration not stated),-24,42*,2,-6,-6
Cn1nnnc1Sc1ncnc2scc(-c3ccccc3Br)c12,·,10,-4,58,83*
COc1cc(C(=O)N/N=C/c2ccsc2C)cc(OC)c1OC,92*,14,10,54,·
Cc1cc(-n2c(SCC(=O)Nc3ccc(F)c(F)c3)nc3n[nH]c(C)c3c2=N)ccc1Cl,51,5,52,46,77*
CC(=O)Nc1ccc(CNc2nc(NC(C)C)nc3cc(-c4ccccc4)sc23)cc1,·,·,23,·,73*
COc1ccc(OC)c2[nH]c(=O)c(CCNC(=O)c3ccc(S(=O)(=O)N4CCCCC4)cc3)cc12,-12,5,-12,2,·
CN(C)c1ccc(C(=O)c2ccc(N(C)C)c3ccccc23)cc1,89*,-6,3,40,·
COc1ccccc1-c1ccc2c(c1)O[C@@H](CN(C)Cc1ccc3c(c1)OCO3)[C@H](C)CN([C@@H](C)CO)S2(=O)=O,·,·,·,·,46
O=C(Cc1ccncc1)Nc1ccc2c(c1)[C@H]1C[C@H](CC(=O)N3CCc4ccccc4C3)O[C@H](CO)[C@H]1O2,·,·,·,·,-55
O=C(COC(=O)c1cnccn1)NCc1ccccc1,22,6,1,3,·
O=C(COc1ccccc1)NCc1ccccc1,-12,-5,-11,-5,·
COc1ccc(Br)cc1/C=N/NC(=O)c1cc(OC)c(OC)c(OC)c1,-2,2,0,10,15
COC(=O)c1c[nH]c2c1-c1cc(C(=O)OCc3ccccc3)n(S(=O)(=O)c3ccc(C)cc3)c1C(=O)C2=O,·,1,-15,112*,9
CN(c1ccc(C(=O)NCc2cccnc2)cc1)S(C)(=O)=O,·,-11,-1,16,·
CN(C)c1ccc2c(c1)[C@H]1C[C@H](CC(=O)NCCc3ccccc3)O[C@@H](CO)[C@H]1O2,·,·,·,·,-6
O=C1/C(=C/c2ccncc2)CCC/C1=C\c1ccncc1,-101,85*,72,96*,71*
O=C(C[C@H]1CC[C@H]2[C@@H](COC[C@H](O)CN2S(=O)(=O)c2cccc(Cl)c2)O1)Nc1ccc(-c2ccccc2)cc1,·,·,·,·,57
CCNC1=C(Cl)C(=O)c2ccccc2C1=O,-23,0,11,74*,·
